Assay [1] can be described thus: NCI Yeast Anticancer Drug Screen. Data for the rad50 strain (AID 155).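 Further: 0% = growth of vehicle-only cultures of the same strain.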 The conditions noted are these: S. cerevisiae rad50 strain growth inhibition, hits give high values. An outline of the steps: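 Genetically altered yeast (DNA repair pathway); compound treatment; growth inhibition vs vehicle ctrl.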
The nature of assay [2]: NCI Yeast Anticancer Drug Screen. Data for the mec2-1 strain (AID 157). The conditions noted are these: S. cerevisiae mec2-1 strain, hits give high values. An outline of the steps: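 Strain: mec2-1 (DNA repair/cell cycle alteration). Compound exposure, then growth measured; inhibition expressed relative to vehicle.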
Assay [3] is described as follows: NCI Yeast Anticancer Drug Screen. Data for the sgs1 mgt1 strain (AID 161).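 Further: 0% = growth of cultures given vehicle only.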 The conditions noted are these: S. cerevisiae sgs1 mgt1 strain, hits give high values. An outline of the steps:
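Genetically altered yeast, compound exposure, growth inhibition relative to vehicle.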

Assay [4] is described as follows: NCI Yeast Anticancer Drug Screen. Data for the cln2 rad14 strain (AID 165).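 Further: 0% = growth equal to vehicle treated cultures.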 The conditions noted are these: S. cerevisiae cln2 rad14 strain, hits give high values. An outline of the steps: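 Compounds are applied to the cln2 rad14 yeast strain, and growth is then compared with that of vehicle-treated cultures to give inhibition.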
Assay [5] in a line: NCI Yeast Anticancer Drug Screen. Data for the bub3 strain (AID 167). The conditions noted are these: S. cerevisiae bub3 mutant strain, hits give high values. An outline of the steps: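 Yeast carrying a defined mutation is treated with each compound, and growth is compared with that of vehicle-exposed cells to give inhibition.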
A short description of assay [6]: NCI Yeast Anticancer Drug Screen. Data for the mlh1 rad18 strain (AID 175). The conditions noted are these: S. cerevisiae mlh1 rad18 strain growth inhibition, hits give high values. In short, it runs like this: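 Read-out is yeast growth inhibition, calculated against vehicle-only controls. The compound was applied to a strain engineered with DNA damage repair alterations.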

Setting [7] is: at 5.0 µM (retest, dose inferred, filed as 0.5).
Where [8] appears, read: at 50.0 µM (retest, dose inferred, filed as 5.0).

This is part of a sample that, as a whole, favours compounds with a hit. Of some 79,000 tested, about 15% had one in any assay. Values without a mark were called inactive. Activity calls are given as the source filed them. No stated cut-off is given here; in the data, active means growth inhibition above about 70%; inactive means the rest.

For `O=C1/C(=C/c2ccccc2Cl)COc2ccccc21`, the growth inhibition is 30% in assay [1] (setting [7]); 97% (active) in assay [1] (setting [8]); 91.5% (active) in assay [1] (at 50.0 µM); -15% in assay [2] (setting [7]); 98% (active) in assay [2] (setting [8]); 93.9% (active) in assay [2] (at 50.0 µM). The growth inhibition in assay [3] (setting [7]) was 15%; in assay [3] (setting [8]), 97% (active); in assay [3] (at 50.0 µM), 90.7% (active); in assay [4] (setting [7]), 20%; in assay [4] (setting [8]) it was 97% (active); in assay [4] (at 50.0 µM) it was 90.8% (active). In addition, the growth inhibition is 32% in assay [5] (setting [7]); 98% (active) in assay [5] (setting [8]); 90.7% (active) in assay [5] (at 50.0 µM); -25% in assay [6] (setting [7]); 97% (active) in assay [6] (setting [8]); 90.2% (active) in assay [6] (at 50.0 µM).
For `CCCCc1c2c(nc3c1CCCC3O)/C(=C/c1ccccc1)CCC2` (stereo not given), the growth inhibition is 0% in assay [1] (setting [7]); 42% in assay [1] (setting [8]); 50.8% in assay [1] (at 50.0 µM); 0% in assay [2] (setting [7]); 47% in assay [2] (setting [8]); 53.9% in assay [2] (at 50.0 µM). The growth inhibition in assay [3] (setting [7]) is -2%; in assay [3] (setting [8]), 67%; in assay [3] (at 50.0 µM), 49.9%; in assay [4] (setting [7]), -3%; in assay [4] (setting [8]), 30%; in assay [4] (at 50.0 µM), 59.9%. Further, the growth inhibition in assay [5] (setting [7]) is 3%; in assay [5] (setting [8]), 89% (active); in assay [5] (at 50.0 µM), 83.7% (active); in assay [6] (setting [7]), 1%; in assay [6] (setting [8]), 71% (active); in assay [6] (at 50.0 µM), 80.3% (active).
As for `CC(=O)Nc1c([N+](=O)[O-])cc2c3c(cccc13)C=C2`, the growth inhibition was 3% in assay [1] (setting [7]); 77% (active) in assay [1] (setting [8]); 24.8% in assay [1] (at 50.0 µM); 1% in assay [2] (setting [7]); 47% in assay [2] (setting [8]); 16.1% in assay [2] (at 50.0 µM). Further, the growth inhibition in assay [3] (setting [7]) was 6%; in assay [3] (setting [8]) it was 56%; in assay [3] (at 50.0 µM), 9.8%; in assay [4] (setting [7]), 6%; in assay [4] (setting [8]), 77% (active); in assay [4] (at 50.0 µM), 74.9% (active). Also, the growth inhibition is 3% in assay [5] (setting [7]); 23% in assay [5] (setting [8]); -17.2% in assay [5] (at 50.0 µM); 31% in assay [6] (setting [7]); 94% (active) in assay [6] (setting [8]); 67.8% in assay [6] (at 50.0 µM).
Take `O=C1C=C(Br)C(=O)C12CCc1ccccc12` (stereo not given): the growth inhibition is 99% (active) in assay [1] (setting [7]); 99% (active) in assay [1] (setting [8]); 99.7% (active) in assay [1] (at 50.0 µM); 100% (active) in assay [2] (setting [7]); 99% (active) in assay [2] (setting [8]); 99.8% (active) in assay [2] (at 50.0 µM). Besides, the growth inhibition in assay [3] (setting [7]) is 93% (active); in assay [3] (setting [8]), 100% (active); in assay [3] (at 50.0 µM), 99.5% (active); in assay [4] (setting [7]) it was 99% (active); in assay [4] (setting [8]), 99% (active); in assay [4] (at 50.0 µM) it was 99.3% (active). Moreover, the growth inhibition in assay [5] (setting [7]) is 99% (active); in assay [5] (setting [8]), 99% (active); in assay [5] (at 50.0 µM), 99.6% (active); in assay [6] (setting [7]), 99% (active); in assay [6] (setting [8]) it was 99% (active); in assay [6] (at 50.0 µM) it was 99.5% (active).
Consider `Cn1nc2c(c(Cl)c1=O)Nc1ccccc1O2`, for which the growth inhibition in assay [1] (setting [7]) is -32%; in assay [1] (setting [8]) it was -16%; in assay [1] (at 50.0 µM), 0.85%; in assay [2] (setting [7]) it was -9%; in assay [2] (setting [8]), -34%; in assay [2] (at 50.0 µM) it was -30.4%. The growth inhibition in assay [3] (setting [7]) is -20%; in assay [3] (setting [8]), -19%; in assay [3] (at 50.0 µM) it was -24.8%; in assay [4] (setting [7]) it was -8%; in assay [4] (setting [8]), -9%; in assay [4] (at 50.0 µM) it was 23.1%. In addition, the growth inhibition is -45% in assay [5] (setting [7]); -18% in assay [5] (setting [8]); 1.35% in assay [5] (at 50.0 µM); -25% in assay [6] (setting [7]); -14% in assay [6] (setting [8]); -6.7% in assay [6] (at 50.0 µM).
As to `COC(=O)C1(Cc2ccc(C)cc2)Cc2c(C)cccc2C1=O` (stereo not given), the growth inhibition was -2% in assay [1] (setting [7]); 47% in assay [1] (setting [8]); 70.3% (active) in assay [1] (at 50.0 µM); -2% in assay [2] (setting [7]); 35% in assay [2] (setting [8]); 39.9% in assay [2] (at 50.0 µM). Besides, the growth inhibition in assay [3] (setting [7]) was 13%; in assay [3] (setting [8]), 45%; in assay [3] (at 50.0 µM), 75.8% (active); in assay [4] (setting [7]), 6%; in assay [4] (setting [8]) it was 32%; in assay [4] (at 50.0 µM), 55.9%. In addition, the growth inhibition in assay [5] (setting [7]) was 17%; in assay [5] (setting [8]), 71% (active); in assay [5] (at 50.0 µM), 75.2% (active); in assay [6] (setting [7]), -1%; in assay [6] (setting [8]), 54%; in assay [6] (at 50.0 µM), 54.4%.
Regarding `Cn1cnc([N+](=O)[O-])c1Sc1ccc(Cl)cc1`, the growth inhibition in assay [1] (setting [7]) is 16%; in assay [1] (setting [8]) it was 93% (active); in assay [1] (at 50.0 µM), 93.8% (active); in assay [2] (setting [7]), 8%; in assay [2] (setting [8]), 92% (active); in assay [2] (at 50.0 µM), 76.9% (active). Moreover, the growth inhibition in assay [3] (setting [7]) is 11%; in assay [3] (setting [8]), 98% (active); in assay [3] (at 50.0 µM), 90.9% (active); in assay [4] (setting [7]) it was 2%; in assay [4] (setting [8]) it was 61%; in assay [4] (at 50.0 µM), 42.2%. Further, the growth inhibition in assay [5] (setting [7]) is 0%; in assay [5] (setting [8]), 92% (active); in assay [5] (at 50.0 µM), 83.2% (active); in assay [6] (setting [7]) it was 5%; in assay [6] (setting [8]), 97% (active); in assay [6] (at 50.0 µM) it was 90.3% (active).
For the molecule `Cc1cccc2c1Oc1ccccc1C2N1C(=O)/C(=C/c2cccs2)SC1=S` (stereo not given), the growth inhibition in assay [1] (setting [7]) is 1%; in assay [1] (setting [8]), 12%; in assay [1] (at 50.0 µM) it was 51.8%; in assay [2] (setting [7]), -23%; in assay [2] (setting [8]) it was 37%; in assay [2] (at 50.0 µM) it was 53.8%. Besides, the growth inhibition in assay [3] (setting [7]) was -6%; in assay [3] (setting [8]) it was 28%; in assay [3] (at 50.0 µM) it was 88% (active); in assay [4] (setting [7]) it was -11%; in assay [4] (setting [8]), 1%; in assay [4] (at 50.0 µM) it was 72.2% (active). Moreover, the growth inhibition in assay [5] (setting [7]) is -8%; in assay [5] (setting [8]) it was -4%; in assay [5] (at 50.0 µM), 26.4%; in assay [6] (setting [7]), 2%; in assay [6] (setting [8]), 45%; in assay [6] (at 50.0 µM) it was 42.4%.
As to `CCSc1nnc(CSc2nc(-c3ccccc3)c(-c3ccccc3)[nH]2)n1-c1ccccc1`, the growth inhibition in assay [1] (setting [7]) is 35%; in assay [1] (setting [8]), 35%; in assay [1] (at 50.0 µM), 79.1% (active); in assay [2] (setting [7]), 30%; in assay [2] (setting [8]), 30%; in assay [2] (at 50.0 µM), 68.7%. In addition, the growth inhibition in assay [3] (setting [7]) was 32%; in assay [3] (setting [8]) it was 32%; in assay [3] (at 50.0 µM), 76.7% (active); in assay [4] (setting [7]), 26%; in assay [4] (setting [8]) it was 26%; in assay [4] (at 50.0 µM), 74.5% (active). Moreover, the growth inhibition in assay [5] (setting [7]) is 25%; in assay [5] (setting [8]), 25%; in assay [5] (at 50.0 µM), 63.9%; in assay [6] (setting [7]), 28%; in assay [6] (setting [8]), 28%; in assay [6] (at 50.0 µM), 62.5%.
In the case of `Nc1nc(-c2ccc(Cl)cc2)c(N=Nc2ccc(Br)cc2)s1`, the growth inhibition in assay [1] (setting [7]) was 1%; in assay [1] (setting [8]), 93% (active); in assay [1] (at 50.0 µM), 97.5% (active); in assay [2] (setting [7]) it was -20%; in assay [2] (setting [8]), 96% (active); in assay [2] (at 50.0 µM), 98% (active). Also, the growth inhibition in assay [3] (setting [7]) was 3%; in assay [3] (setting [8]), 94% (active); in assay [3] (at 50.0 µM), 98.3% (active); in assay [4] (setting [7]), -11%; in assay [4] (setting [8]), 89% (active); in assay [4] (at 50.0 µM), 95.4% (active). Also, the growth inhibition in assay [5] (setting [7]) was -17%; in assay [5] (setting [8]) it was 91% (active); in assay [5] (at 50.0 µM), 96.5% (active); in assay [6] (setting [7]), 11%; in assay [6] (setting [8]) it was 97% (active); in assay [6] (at 50.0 µM), 98.5% (active).

(Values after PubChem BioAssay (NCI).)
